# Assay results as given in PubChem BioAssay (NCATS).
# Records with an inconclusive call do not appear. Calls of active or inactive are those of the source. The call rests on the fitted dose curve; in most records, active means well fitted cell-killing curve with a large enough effect; inconclusive means small, poorly fitted or top-dose-only effect, or effect the other way; inactive means flat fitted curve, though single readings scatter.
# Tested on: Hek293T
# Assay: Primary qHTS to identify gynecologic anti-cancer compounds using libraries of approved drugs and bioactive compounds (AID 1345084); further: nearly all actives have a fitted effect of over 55% in size
# Details: Gynecologic cancer cell panel viability, ATPlite luminescence, 48 h, control line for the selectivity index; series mostly up to 57.5 µM; activity change, negative = cytotoxicity: at the top concentration
# Method in brief: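 Cells, 1,000 per well, were allowed to settle for 16 h at 37 C before compound addition. Five concentrations were tested for 48 h, and viability was read by ATPlite luminescence after 15 min at room temperature.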
# On the % scale 0 is the no-effect control and ±100 the full control effect; potency means the concentration at half of the fitted maximal effect.
SMILES,Potency,"activity change, negative = cytotoxicity"
COc1ccc(-c2ccc3c(N4CCOCC4)nc(N4CC(C)OC(C)C4)nc3n2)cc1CO (stereo unspecified),1.58 µM (active),–
CCn1c(=O)c(-c2ccn[nH]2)cc2c(C)nc(N)nc21,8.91 µM (active),–
COc1cc(C2c3cc4c(c(O)c3CC(CO)C2C(=O)O)OCO4)cc(OC)c1O (stereo unspecified),3.98 µM (active),–
CC(C)(C)Nc1nc2cc(Cl)c(Cl)cc2nc1S(C)(=O)=O,28.2 µM (active),–
CN(C)C1CCN(C(=O)c2ccc(NC(=O)Nc3ccc(-c4nc(N5CCOCC5)nc(N5CCOCC5)n4)cc3)cc2)CC1,0.398 µM (active),–
CO[C@@H](C)Cn1c(=O)n(C)c2cnc3ccc(-c4cncc(C(C)(C)O)c4)cc3c21,0.562 µM (active),–
CC(C)(C#N)c1ccc(N2C(=O)OCc3cnc4ccc(-c5cnc6ccccc6c5)cc4c32)cc1,12.6 µM (active),–
NC(=O)Nc1cc(-c2cccc(F)c2)sc1C(=O)NC1CCCNC1 (stereo unspecified),0.447 µM (active),–
C#CC[C@H](c1nc2cc(Cl)ccc2c(=O)n1Nc1ccccc1)N(CCCN)C(=O)c1cccc(Cl)c1F,14.1 µM (active),–
CCCNc1ccc2ncc(-c3ccc4[nH]ncc4c3)n2n1,2 µM (active),–
C=CC(=O)Nc1cccc(CN2C(=O)N(c3c(Cl)c(OC)cc(OC)c3Cl)Cc3cnc(NCCCCN(CC)CC)nc32)c1,–,-1.51% (inactive)
CCNC(=O)Nc1ccc(-c2nc3c(c(N4CCOC[C@@H]4C)n2)CCN(c2ncccn2)C3)cc1,1 µM (active),–
CN(C)c1nc(NC2CCC(NC(=O)c3ccc(F)c(F)c3)CC2)nc2ccccc12 (stereo unspecified),28.2 µM (active),–
C=C1C(OC(C)=O)CCC2(C)CC3(OC)OC(=O)C(C)=C3CC12 (stereo unspecified),–,-6.76% [at 38.5 µM] (inactive)
Cn1c(=O)n(-c2ccc(C(C)(C)C#N)cc2)c2c3cc(C#Cc4cccnc4)ccc3ncc21,0.0891 µM (active),–
CCC(C)C(=O)OC1CC(O)C23C4OCC5(C(O)CC2C1(C)C(O)O4)C3C(=O)CC1(C)C(c2ccoc2)CC2OC215 (stereo unspecified),10 µM (active),–
CNC(=O)c1cccc(-c2ccc3c(N4CCOC[C@@H]4C)nc(N4CCOC[C@@H]4C)nc3n2)c1,1.41 µM (active),–
CC(Oc1ccc2[nH]nc(/C=C/c3cnn(CCO)c3)c2c1)c1c(Cl)cncc1Cl (stereo unspecified),10 µM (active),–
COc1cc2ncnc(Nc3cccc(O)c3)c2cc1OC,–,18.3% (inactive)
CCOc1cc2ncc(C#N)c(Nc3ccc(F)c(Cl)c3)c2cc1NC(=O)/C=C/CN(C)C,25.1 µM (active),–
C[C@H]1[C@H](O)O[C@@H]2O[C@@]3(C)CC[C@H]4[C@H](C)CC[C@@H]1[C@@]24OO3,8.91 µM (active),–
